The source of these data is PubChem BioAssay (NCATS).

The structures appear in SMILES notation. Inconclusive results are not listed. Calls of active or inactive are those of the source. Calls come from the whole dose curve; as a rule, active = well fitted activation curve with a large enough effect; inconclusive = small, poorly fitted or top-dose-only effect; inactive = no such curve, though single readings can be large or run the other way.

For the assay, the target named is Rap guanine nucleotide exchange factor 3 (Homo sapiens) (UniProt O95398). Briefly: Confirmatory qHTS for agonist of cAMP-regulated guanine nucleotide exchange factor 3 (EPAC1) (AID 1645881).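 Note: EPAC1 catalysed release of BODIPY-GDP from Rap1B seen as fluorescence loss; 100% = effect of cAMP agonist control; nearly all actives have a fitted effect of over 75% in size.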 The conditions noted are these: EPAC1 Rap1B BODIPY-GDP exchange fluorescence; series mostly up to 154 µM; activation: at the top concentration. A general note: Quantitative high-throughput screening tests each substance at several concentrations.
Chain of Rap guanine nucleotide exchange factor 3 (Homo sapiens) (O95398 whole entry, looked up): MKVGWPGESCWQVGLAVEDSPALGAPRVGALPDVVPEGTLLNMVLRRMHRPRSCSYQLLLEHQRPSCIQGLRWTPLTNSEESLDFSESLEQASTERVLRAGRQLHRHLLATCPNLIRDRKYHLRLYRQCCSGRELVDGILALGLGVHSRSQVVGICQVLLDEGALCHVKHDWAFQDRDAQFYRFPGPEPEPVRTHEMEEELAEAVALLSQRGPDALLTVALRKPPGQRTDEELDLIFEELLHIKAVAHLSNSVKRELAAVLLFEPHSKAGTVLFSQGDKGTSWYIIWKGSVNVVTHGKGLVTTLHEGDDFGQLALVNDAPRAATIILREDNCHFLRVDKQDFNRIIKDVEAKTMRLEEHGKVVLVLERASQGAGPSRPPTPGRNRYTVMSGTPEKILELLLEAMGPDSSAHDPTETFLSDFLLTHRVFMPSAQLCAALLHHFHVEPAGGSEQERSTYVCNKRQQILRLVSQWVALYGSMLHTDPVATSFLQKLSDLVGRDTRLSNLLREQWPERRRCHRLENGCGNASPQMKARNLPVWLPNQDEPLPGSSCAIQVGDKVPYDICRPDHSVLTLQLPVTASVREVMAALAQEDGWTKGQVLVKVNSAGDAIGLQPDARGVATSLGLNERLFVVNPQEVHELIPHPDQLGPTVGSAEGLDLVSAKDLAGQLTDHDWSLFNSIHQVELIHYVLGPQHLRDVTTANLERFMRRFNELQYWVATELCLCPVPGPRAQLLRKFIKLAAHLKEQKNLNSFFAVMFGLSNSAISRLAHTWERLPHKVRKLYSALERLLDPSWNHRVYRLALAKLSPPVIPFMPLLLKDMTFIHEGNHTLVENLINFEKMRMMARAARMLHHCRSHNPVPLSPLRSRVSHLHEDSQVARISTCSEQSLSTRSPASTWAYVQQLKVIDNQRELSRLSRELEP
`CCOP(=O)(OCC)C(Cc1ccccc1)N=C(c1ccccc1)c1ccccc1` (stereo not given): the “activation” value was -2.31% (inactive).

Regarding `Cc1cc(Br)cc(Cl)c1OC(=O)c1ccncc1`, the “activation” value is 10.7% (inactive).

For `O=C(CCC1N=C2c3ccccc3N=C(SCc3ccc(Cl)cc3)N2C1=O)NCc1cccs1` (stereo not given), the “activation” value is 5.71% (inactive).

As for `COc1ccc(N=C2SC(C(=O)Nc3ccc(C(=O)O)cc3)CC(=O)N2Cc2cccs2)cc1` (stereo not given), the “activation” value was 0.315% (inactive).

Regarding `C=CCc1cccc(CNc2c(C)cc(C)cc2C)c1O`, the “activation” value is 6.96% (inactive).

Consider `CCOc1cc(-c2c(C#N)c(N)nc3c2CCCC3C)ccc1O` (stereo not given), for which the “activation” value is 19.2% (inactive).

On to `COc1ccc(OC)c(N2C(=O)[C@@H]3C(c4ccccc4Cl)=NO[C@@H]3C2=O)c1`, for which the “activation” value was 2.72% (inactive).

On to `Cc1nn(CCc2nn[nH]n2)c2nc(-c3ccc(Br)cc3)cc(C(F)(F)F)c12`, for which the “activation” value was -10.2% (inactive).

On to `O=C(C=Cc1ccccc1)c1c[nH]c2ccccc2c1=O`, for which the “activation” value is 8.78% (inactive).

Turning to `CCOc1ccc(/C=C/C(=O)c2c(O)c3ccccc3oc2=O)cc1`, the “activation” value was 1.22% (inactive).

Turning to `COc1cc(O)c(C=NN2C(=O)CSC2=S)c(OC)c1`, the “activation” value is -0.803% (inactive).

As for `Cc1ccc(CN(C(=O)COc2cccc([N+](=O)[O-])c2)c2ccccn2)cc1`, the “activation” value is 21.3% (inactive).

Turning to `N#C/C(=C/c1cccn1-c1cccc(C(=O)O)c1)c1ccc(F)cc1`, the “activation” value is -0.0995% (inactive).

For `CCN=C1S/C(=C\c2ccc(-c3cccc(C(=O)O)c3)o2)C(=O)N1CC`, the “activation” value was -3.3% (inactive).

In the case of `O=C(Nc1cc(C(F)(F)F)ccc1Cl)c1nc2ccccc2nc1N1CCCCC1`, the “activation” value was 12.9% (inactive).

In the case of `CC1(Cc2cc(Cl)ccc2C(F)(F)F)C(=O)Nc2cc(F)ccc21` (stereo not given), the “activation” value is -7.42% (inactive).

Take `COC1=CC(=O)C(C2CC(=O)c3c(O)cc(O)cc3O2)=CC1=O` (stereo not given): the “activation” value is -1.58% (inactive).

With `O=C(O)C/C(=C\c1cc(Cl)c2c(c1)OCO2)c1nc2ccccc2s1`, the “activation” value is -1.47% (inactive).

Take `O=C1C=CC(c2ccccc2)(c2ccccc2)CC1`: the “activation” value is 12.2% (inactive).

With `COc1ccccc1C(=O)Nc1nnc(SCc2cc(=O)c3ccccc3[nH]2)s1`, the “activation” value is 9.92% (inactive).

As to `CC(C)(C)NC(=O)NC(=O)CN1CCN(S(=O)(=O)c2ccc3c(c2)CCCC3)CC1`, the “activation” value was -12.4% (inactive).

For the compound `CC(C)CCNc1nc(-c2ccco2)c2c(c1C#N)CCCC2`, the “activation” value was 2.22% (inactive).

Take `CC1=Nc2ccccc2N=C(NC(=O)/C=C/C(=O)O)C1c1ccccc1` (stereo not given): the “activation” value is -16.8% (inactive).

Take `CCOC(=O)N(C)c1c(CC)nc2c(OCc3ccc(C(F)(F)F)cc3)cccn12`: the “activation” value was -3.54% (inactive).

Turning to `CC(=Cc1ccccc1)C=C1SC(=S)N(CCCC(=O)Nc2ccc(C(=O)O)cc2)C1=O`, the “activation” value was -7.88% (inactive).

`O=C(Cn1ncc(Cl)c(Cl)c1=O)NC(=O)NC1CCCCC1`: the “activation” value is -2.78% (inactive).

On to `CC(=O)c1sc2nc(-c3ccco3)ccc2c1N`, for which the “activation” value is 5.76% (inactive).

On to `COc1ccc(C(CCN(Cc2ccc(OC)c(OC)c2)C(C)=O)C(C)C)cc1` (stereo not given), for which the “activation” value was 6.27% (inactive).

In the case of `CCOP(=O)(OCC)C(Cc1ccc(OC)c(OC)c1)N=C(c1ccccc1)c1ccccc1` (stereo not given), the “activation” value was -3.66% (inactive).

For `Cc1onc(-c2c(F)cccc2Cl)c1C(=O)OCc1cnc(Cl)s1`, the “activation” value was 14.6% (inactive).

Take `Cc1ccc(C)n1-c1ccc(C(=O)/C=C/N(C)C)cc1`: the “activation” value was 4.26% (inactive).

`O=C(COC(=O)c1ccc2c(c1)C(=O)N(Cc1ccncc1)C2=O)Nc1ccccc1[N+](=O)[O-]`: the “activation” value is 6.63% (inactive).

Regarding `CCN(C(=O)c1noc2c1COc1ccc(C)cc1-2)c1cccc(C)c1`, the “activation” value is 12.3% (inactive).

For the compound `CCOC(=O)N1CCC(Nc2nc3ccccc3n3cnnc23)CC1`, the “activation” value was -10.9% (inactive).

In the case of `C[C@@H]1COC(=O)[C@H](NC(=O)OCC2c3ccccc3-c3ccccc32)C/C=C\C[C@@H](CC(=O)N[C@H](CO)Cc2ccccc2)C(=O)N1`, the “activation” value is -21.7% (inactive).

Regarding `COc1ccccc1-n1c(C)c(C(=O)O)c2cc(OC)c3ccccc3c21`, the “activation” value was 11.8% (inactive).

Turning to `CCOC(=O)C(C)Sc1nc(-c2ccco2)cc(C(F)(F)F)c1C#N` (stereo not given), the “activation” value is -17% (inactive).

As to `Cc1ccc(C)c(CSC2=NC(C)(C)Nc3ccccc32)c1`, the “activation” value is -1.33% (inactive).

For `C[C@@H]1ON(C)[C@H]2C[C@H]3c4[nH]c5ccc(-c6ccc7c(c6)OCO7)cc5c4CCN3C(=O)[C@@H]12`, the “activation” value is 7.92% (inactive).

In the case of `O=C(c1ccc2c(c1)CCCC2)N1CCN(c2nc3ccc(F)cc3s2)CC1`, the “activation” value is 24% (inactive).
